Vaccinia Venus: vaccinia inhibition (Venus reporter). Vaccinia virus Venus reporter expression, fluorescence. Potency, µM (titrated, usually from 36.5 µM), for the others: top-dose activity change, negative = inhibition, most hits filed as inhibitors. hit rate 0.46% among 330,000. AID 720580; calls by dose curve; tested in A549 cells; also: nearly all actives have a fitted effect of over 30% in size
MARV entry inh: inhibitors of Marburg virus binding or cell entry; AID 540276; Potency, µM (highest dose often 37.8 µM), inactives show top-dose activity change, negative = inhibition, usual class: inhibitors; Marburg virus pseudotyped entry inhibition, cell reporter; hit rate 1.8% among 300,000; calls by dose curve; tested in HEK293 cells
VACV mCherry inh: inhibitors of vaccinia virus infection (mCherry reporter signal) | Vaccinia virus mCherry reporter infection, fluorescence | Potency, µM (series often up to 36.5 µM), for the others: at the top dose activity change, negative = inhibition, actives largely listed as inhibitors | hit rate 0.63% among 310,000 | AID 720579; calls by dose curve; tested in A549 cells; also: nearly all actives have a fitted effect of over 35% in size
FMDV inh: antivirals against foot and mouth disease virus. AID 1159524. Potency, µM (titrated, usually from 57.9 µM), for the others: at the highest dose activity change, negative = inhibition, actives largely listed as inhibitors. FMDV antiviral cell-based qHTS. hit rate 1.2% among 410,000; calls by dose curve; tested in HEK293T cells; also: read-out not given here; nearly all actives have a fitted effect of over 45% in size
Lassa entry inh: blocks Lassa virus binding to or entry into cells. Lassa virus pseudotype entry inhibition, cell reporter. Potency, µM (highest dose often 37.9 µM), without a hit: at the top dose activity change, negative = inhibition, usual class: inhibitors. hit rate 1.2% among 300,000; calls by dose curve; tested in HEK293 cells; also: nearly all actives have a fitted effect of over 50% in size
HCV inhibitor: inhibitors of hepatitis C virus infection; Potency, µM (titrated, usually from 41.8 µM), inactives show at the top dose activity change, negative = inhibition, actives largely listed as inhibitors; AID 651820; Huh7.5.1 HCVcc-Cre infection, luciferase reporter, 44 h; hit rate 3.4% among 340,000; active = well fitted inhibition curve with a large enough effect; inconclusive = small, poorly fitted or top-dose-only effect, or another doubt; inactive = no such curve, though single readings can be large or run the other way
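A cell-based infection assay in which seeded cells (1,000 per well) receive test compound after 4 h, are inoculated with HCVcc-Cre at approximately 0.5 moi, and are incubated 44 h before luminescence detection.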
* hit, by the source's call; i = inactive; u = inconclusive; x = not tested or not shown; ! = a repeat was not active; [ ] = dose if it differs, or a comment. The list is not random: actives were taken first. Their share in the collection is about 5.3%. % is scaled to controls: 0 for no effect and ±100 for the full control effect; potency is read from the fitted curve at half-maximal effect.

SMILES | Vaccinia Venus | MARV entry inh | VACV mCherry inh | FMDV inh | Lassa entry inh | HCV inhibitor
CCCCC(=O)/C=C/n1c2c(oc1=S)CCCC2 | x | 18µM* | x | x | x | x
COc1ccc(N/C=C2\CCc3ccccc3C2=O)cc1 | x | x | x | 25µM* | x | -25%
COc1ccc(CNC(=O)CSc2nnc3c(n2)[nH]c2ccc(OC)cc23)cc1 | -1% | u | 9% | 11% | x | -4%
c1ccc2cnccc2c1 | -5% | x | -10% | x | x | x
CSc1oc(-c2ccco2)nc1S(=O)(=O)c1ccc(C)cc1 | -8% | u | -25% | 13% | 11%[46.1 µM] | 0%
CC1CCC(N2CC(=O)N(C3CCCCC3)C(c3ccc(Cl)cc3)C2=O)CC1 (centres undefined) | -9% | x | 0% | -3% | 7%[46.1 µM] | x
CC(Oc1ccc(F)cc1)C(=O)Nc1ccc2ccccc2c1 (centres undefined) | x | 12µM* | x | 9% | u | u
CCc1nnc(NC(=O)c2nc(SCc3cccc(C)c3)ncc2Cl)s1 | -8% | 5%[46.1 µM] | -7% | -2% | 5%[46.1 µM] | x
O=c1c2ccccc2sc2ccccc12 | -3% | -1% | i | 55% | 42% | u
CC(C)CCNC(=O)[C@@H](c1ccccc1)N1Cc2ccccc2C1=O | 0% | 8%[46.1 µM] | -2% | 43% | 1%[46.1 µM] | x
CCN(CC)S(=O)(=O)c1ccc(C(C)NC(=O)Cc2c[nH]c3ccccc23)cc1 (centres undefined) | -9% | -19% | -1% | -22% | 2.6µM* | 1%
CCOC(=O)c1ccc2nc(NC(=O)c3cccs3)sc2c1 | -27% | 4.5µM* | u | 16% | u | -23%
NC(=O)c1cc(N2C(=O)C=CC2=O)ccc1Cl | 1% | 11% | -5% | 12% | -13%[14.3 µM] | x
N#CC1=C(N)Oc2cc(Nc3ccccc3)ccc2C1c1ccncc1 (centres undefined) | u | 18µM* | x | u | u | u
COc1ccc2cc3cc(C(=O)NCCc4ccc(OC)c(OC)c4)oc3nc2c1 | u | u | -12% | 8.9µM* | u | u
COC(=O)C1=C(C)N(CC2CC2)C(=NCc2cccc(C(F)(F)F)c2)N[C@H]1c1ccccc1 | -25% | x | i | u | x | u
Cc1ccc(O)c(-c2cc(-c3ccccc3C)[nH]n2)c1 | u | u | u | 27% | u | 11µM*
Cc1c2cnn(-c3ccccc3)c(=O)c2c(C)n1CC(=O)NCc1ccccc1Br | -7% | -3%[46.1 µM] | -8% | -18% | -2%[46.1 µM] | x
CCOC(=O)c1ccc(NC(=S)N2CCN(C)CC2)cc1 | -11% | 18% | -4% | 27% | -22% | 5%
CC(C)NC(=S)NNc1ncnc2sc3c(c12)CC(C)(C)OC3 | x | x | x | -21% | x | -26%
Cc1ccc(-n2c(N)c(C(=O)Nc3c(C)n(C)n(-c4ccccc4)c3=O)c3nc4ccccc4nc32)cc1 | -9% | u | -27% | -3% | 17% | 11µM*
COc1cc(/C=C(\C#N)c2nc3ccccc3[nH]2)ccc1OC(=O)c1ccco1 | 35% | u | -12% | -9% | 0% | u
N/C(=N\N=C\c1ccc(O)cc1)c1nonc1N | 1% | 21µM* | i | -7% | u | -18%
CCO[C@@H]1OC(C(=O)NCc2nc3ccccc3[nH]2)=C[C@H](c2csc3ccccc23)[C@H]1CCCO | u | x | -25% | u | x | -15%
CC1CCN(CCCCOc2ccc(Cl)cc2)CC1 | -22% | 7.9µM* | 0% | -9% | 6%[46.1 µM] | u
SMILES | Vaccinia Venus | MARV entry inh | VACV mCherry inh | FMDV inh | Lassa entry inh | HCV inhibitor
Cc1ccnc(NC(=O)c2ccc(Cl)c(S(=O)(=O)N3CCCCC3)c2)c1 | x | x | x | -13% | x | 13µM*
Cc1cc(C)c(S(=O)(=O)N2CCC3(CC2)OCCN3S(=O)(=O)c2cccs2)c(C)c1 | -19% | u | 0% | 22% | -8% | 11µM*
CCOC(=O)c1ccc(NC(=O)c2cnccn2)cc1 | -5% | 3% | -9% | 58% | 11% | -22%
Cn1cc(-c2nc3cncnc3n(C3CC3)c2=O)c2ccccc21 | x | x | x | -17% | x | x
O=C(NCC1COc2ccccc2O1)C1CCN(S(=O)(=O)c2ccc(Cl)cc2)CC1 (centres undefined) | x | x | x | -25% | x | 11µM*
Cc1cccc(N2CCN(C(=O)C3CCC(CNS(=O)(=O)c4cccs4)CC3)CC2)c1C (centres undefined) | u | u | u | -14% | u | 7.9µM*
